Compound activity from PubChem BioAssay.
U2OS ROS induce: raises reactive oxygen species in U2OS cancer cells | U2OS ROS induction, H2DCF-DA fluorescence | ROS induction (% of piperlongumine), % at 10 µM | hit rate 2% among 46,000 | AID 624156; in the data active = ROS induction above about 79%, passing the limit was not always enough
Of the large screens only hits and unclear results are named; the others gave an inactive call. The full list was thinned out, with hits kept by preference.

CCCc1cc(-n2cnc3ccccc32)n2c(nc3ccccc32)c1C#N	none
COc1ccc(CN(C)C[C@@H]2Oc3ccc(NC(=O)CCN4CCOCC4)cc3CC(=O)N([C@H](C)CO)C[C@H]2C)cc1	U2OS ROS induce 120.9
COc1ccc(S(=O)(=O)Nc2cccc3c2O[C@H](CN(C)Cc2ccc(Oc4ccccc4)cc2)[C@@H](C)CN([C@@H](C)CO)C3=O)cc1	none
c1ccc2c(c1)oc1c(N3CCCCC3)ncnc12	none
COc1ccc(S(=O)(=O)Nc2cccc3c2O[C@H](CN(C)Cc2ccc(Cl)c(Cl)c2)[C@@H](C)CN([C@H](C)CO)C3=O)cc1	none
CNC[C@@H]1Oc2ccc(NC(=O)Nc3ccc(C(F)(F)F)cc3)cc2CC(=O)N([C@H](C)CO)C[C@H]1C	none
COC(=O)c1[nH]nc2c1C(=O)N(c1ccc(F)cc1)C2=O	U2OS ROS induce 260.1
C[C@@H]1CCCCO[C@@H](CN(C)CC2CC2)[C@@H](C)CN([C@H](C)CO)C(=O)c2cc(NS(=O)(=O)c3ccccc3)ccc2O1	none
CCOC(=O)c1csc(-c2cccs2)n1	none
CC/C=C\C/C=C\C/C=C\C/C=C\C/C=C\C/C=C\CCC(=O)O	none
O=C(O)c1ccccc1C(=O)NCCc1ccccc1	none
CNC[C@@H]1Oc2ccc(NC(=O)Nc3ccc(C(F)(F)F)cc3)cc2C(=O)N([C@H](C)CO)C[C@H]1C	none
Cc1ccc(Nc2nnc(-c3ccc(C)c(S(=O)(=O)NCC4CCCO4)c3)c3ccccc23)cc1 (stereo unspecified)	U2OS ROS induce 216.0
O=C1SC(=S)N/C1=C/c1cccc(O)c1	none
CCc1cc(=O)oc2cc(C)cc(OCC(=O)C(C)(C)C)c12	none
Cc1ccc(S(=O)(=O)Nc2ccc3c(c2)C(=O)N([C@H](C)CO)C[C@H](C)[C@@H](CN(C)C)OCCCC[C@@H](C)O3)cc1	none
C[C@H]1CN([C@@H](C)CO)C(=O)CCCn2nncc2CO[C@@H]1CN(C)C(=O)Nc1cccc(F)c1	none
C[C@@H]1CCCCO[C@@H](CN(C)C(=O)Nc2ccc(C(F)(F)F)cc2)[C@@H](C)CN([C@H](C)CO)C(=O)c2cc(NC(=O)Nc3ccccc3)ccc2O1	none
C[C@@H]1CN([C@H](C)CO)C(=O)Cc2cc(NC(=O)Cc3cn(C)c4ccccc34)ccc2O[C@@H]1CN(C)Cc1ccc(C(=O)Nc2ccccc2N)cc1	U2OS ROS induce 86
COc1ccc(S(=O)(=O)Nc2cncc(C(=O)N3CCN(c4ccc(F)cc4)CC3)c2)cc1	none
Cc1ccc(S(=O)(=O)Nc2ccc3c(c2)C(=O)N([C@H](C)CO)C[C@H](C)[C@H](CN(C)C(=O)c2ccncc2)OCCCC[C@@H](C)O3)cc1	U2OS ROS induce 108.1
COc1ccc(S(=O)(=O)Nc2ccc3c(c2)C(=O)N([C@H](C)CO)C[C@@H](C)[C@H](CN(C)Cc2ccc(-c4ccccc4)cc2)O3)cc1	none
C[C@H](CO)N1C[C@H](C)[C@H](CN(C)Cc2ccc(C(=O)Nc3ccccc3N)cc2)Oc2ccc(NC(=O)Cc3cn(C)c4ccccc34)cc2CC1=O	none
COc1ccc(NC(=O)Nc2ccc3c(c2)C(=O)N([C@H](C)CO)C[C@H](C)[C@H](CN(C)C(=O)Nc2ccccc2)O3)cc1	none
CSc1ccccc1CNC(=O)NC12CC3CC(CC(C3)C1)C2	none
C[C@H](CO)N1C[C@H](C)[C@@H](CN(C)Cc2ccc(Oc3ccccc3)cc2)Oc2ccc(NC(=O)Cc3cn(C)c4ccccc34)cc2C1=O	U2OS ROS induce 113
CC(C)n1nnc2c(=O)oc3ccccc3c21	U2OS ROS induce 79
C[C@H]1CN([C@@H](C)CO)C(=O)c2cc(NC(=O)C3CC3)ccc2O[C@@H]1CN(C)Cc1ccc(C(=O)Nc2ccccc2N)cc1	none
COCCOC(=O)N1C(=O)[C@@]2(c3ccccc31)[C@H](C(=O)N1CCN(c3ncccn3)CC1)[C@H]1C(=O)O[C@H](c3ccccc3)[C@H](c3ccccc3)N1[C@@H]2c1ccccc1OCCO	U2OS ROS induce 122
COc1ccc(S(=O)(=O)N(C)C[C@@H]2Oc3ccc(NS(=O)(=O)c4cn(C)cn4)cc3CC(=O)N([C@H](C)CO)C[C@@H]2C)cc1	none
C[C@H]1CN([C@@H](C)CO)C(=O)c2cccc(NC(=O)c3nc4ccccc4s3)c2O[C@@H]1CN(C)Cc1ccc(Cl)c(Cl)c1	none
COC1OC2COC(c3ccccc3)OC2CC1O (stereo unspecified)	none
COc1ccc(S(=O)(=O)Nc2cccc3c2O[C@@H](CN(C)Cc2ccc(-c4ccccc4)cc2)[C@H](C)CN([C@@H](C)CO)C3=O)cc1	none
O=C1O[C@H](c2ccccc2)[C@H](c2ccccc2)N2[C@H]1[C@@H](C(=O)N1CCN(c3ncccn3)CC1)[C@]1(C(=O)Nc3ccc(C#CC4=CCCCC4)cc31)[C@H]2c1ccccc1OCCO	none
Cc1nn(C(C)(C)C)c(OC(=O)c2cccc(Br)c2)c1S(=O)(=O)c1ccccc1	none
C[C@H]1CN([C@@H](C)CO)C(=O)c2cccc(NS(=O)(=O)c3ccc(F)cc3)c2O[C@@H]1CN(C)Cc1ccc(Oc2ccccc2)cc1	U2OS ROS induce 104.4
N#CCN(CC#N)C(=O)c1ccco1	none
C[C@@H]1CCCCO[C@@H](CN(C)S(=O)(=O)c2cccs2)[C@@H](C)CN([C@H](C)CO)C(=O)c2cc(NS(=O)(=O)c3ccc(F)cc3)ccc2O1	U2OS ROS induce 101.7
C[C@@H]1CN([C@@H](C)CO)C(=O)c2cccc(NS(=O)(=O)c3ccccc3)c2O[C@@H]1CN(C)Cc1ccc(Cl)c(Cl)c1	none
C[C@@H]1CN([C@@H](C)CO)C(=O)c2cc(NS(=O)(=O)c3ccc(F)cc3)ccc2O[C@H]1CN(C)C(=O)NC1CCCCC1	none
CCc1ccc2c(c1)=C(c1sc(N)nc1O)C(=O)N=2	none
C[C@@H]1CN([C@H](C)CO)C(=O)Cc2cc(NC(=O)C3CC3)ccc2O[C@H]1CN(C)Cc1ccc(Oc2ccccc2)cc1	none
C[C@H](CO)N1C[C@H](C)[C@H](CN(C)S(=O)(=O)c2cn(C)cn2)Oc2ncc(-c3ccc(F)cc3)cc2C1=O	none
CCc1ccc2c(c1)=C(c1sc(Nc3cccc(Cl)c3C)nc1O)C(=O)N=2	none
